The values below come from the supplement of paper PMC4022240.

Common to all, as to assay: peptide microarray binding signal (635 nm), min-max normalized on array (fraction of array maximum); higher = stronger binding
Test [1] deals with T1, HaloTag-ATRX ADD domain (163-292).
T1 chain: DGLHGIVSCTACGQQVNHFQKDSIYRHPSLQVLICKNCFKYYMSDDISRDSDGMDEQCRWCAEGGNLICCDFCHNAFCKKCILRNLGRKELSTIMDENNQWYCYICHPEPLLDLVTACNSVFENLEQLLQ
As for the experimental part: (§1)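 Histone 13-mer peptides were synthesized as cellulose conjugates with a C-terminal 20-atom PEG linker and printed in triplicate on nitrocellulose. The sequence given is the unmodified backbone; PTMs (Kme1/2/3, Kac, Sph/Tph, Rme/Rme2a/Rme2s, Rcit) are listed in the label and the 'peptide modifications' condition. Slides were probed at 4 °C for 1 h with biotin-labelled (HQ)5-HaloTag reader fusions (ATRX-ADD, ING2-PHD) then streptavidin-Alexa647, or with rabbit histone antibodies then anti-rabbit Alexa647. The mean 635 nm signal of the triplicate spots was scaled 0-1 between the lowest and highest values on each array.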

The target of test [2] is HaloTag-ING2 PHD (mouse Ing2 200-280). Here is the method: as §1
For test [3], the target named is anti-H3K4me3 antibody ab8580. As for the experimental part:
as §1

Test [4] addresses anti-H3K9me3 antibody ab8898. As for the experimental part:
as §1

The mark [5] stands for this setting: peptide region: H2A 11-23, peptide modifications: H2AK13ac, binder concentration: 1:2,000 dilution.
[6] abbreviates: peptide region: H2A 11-23, peptide modifications: H2AK13ac, binder concentration: 1:10,000 dilution.
The mark [7] stands for this setting: peptide region: H2B 1-13, peptide modifications: H2BK11ac, binder concentration: 1:2,000 dilution.
[8] abbreviates: peptide region: H2B 1-13, peptide modifications: H2BK11ac, binder concentration: 1:10,000 dilution.
Setting [9] is: peptide region: H2B 1-13, peptide modifications: H2BK5ac H2BS6ph H2BK11ac, binder concentration: 1:2,000 dilution.
The mark [10] stands for this setting: peptide region: H2B 1-13, peptide modifications: H2BK5ac H2BS6ph H2BK11ac, binder concentration: 1:10,000 dilution.
Where [11] appears, read: peptide region: H2A 11-23, peptide modifications: H2AK15ac, binder concentration: 1:2,000 dilution.
Where [12] appears, read: peptide region: H2A 11-23, peptide modifications: H2AK15ac, binder concentration: 1:10,000 dilution.
[13] abbreviates: peptide region: H2A 11-23, peptide modifications: H2AK13ac H2AK15ac, binder concentration: 1:2,000 dilution.
[14] abbreviates: peptide region: H2A 11-23, peptide modifications: H2AK13ac H2AK15ac, binder concentration: 1:10,000 dilution.

± gives the standard deviation.

B1: H2A 11-23 R A Kac A K T R S S R A G L (peptide)
chain: RAKAKTRSSRAGL
For the molecule B1, the “peptide microarray binding signal” value in test [1] (peptide region: H2A 11-23, peptide modifications: H2AK13ac, binder concentration: 50 nM) worked out at 0.00351 ± 0.00033; in test [1] (peptide region: H2A 11-23, peptide modifications: H2AK13ac, binder concentration: 500 nM), 0.00457; in test [2] (peptide region: H2A 11-23, peptide modifications: H2AK13ac, binder concentration: 10 nM) it was 0.003641 ± 3.4e-05; in test [2] (peptide region: H2A 11-23, peptide modifications: H2AK13ac, binder concentration: 100 nM), 0.0034 ± 0.00042; in test [3] (setting [5]) it was 0.00051 ± 3.1e-05; in test [3] (setting [6]) it was 0.00103 ± 2.8e-05. Also, the entries for the “peptide microarray binding signal” value in test [4] (setting [5]) and in test [4] (setting [6]) were 0.000378 ± 1.6e-05 and 0.00075 ± 2.9e-05, respectively.

B2: H2B 1-13 P E P A K S A P A P Kac K G (peptide)
chain: PEPAKSAPAPKKG
With B2, the “peptide microarray binding signal” value in test [1] (peptide region: H2B 1-13, peptide modifications: H2BK11ac, binder concentration: 50 nM) is 0.00254 ± 0.00043; in test [1] (peptide region: H2B 1-13, peptide modifications: H2BK11ac, binder concentration: 500 nM), 0.001762 ± 1.6e-05; in test [2] (peptide region: H2B 1-13, peptide modifications: H2BK11ac, binder concentration: 10 nM), 0.0156 ± 0.012; in test [2] (peptide region: H2B 1-13, peptide modifications: H2BK11ac, binder concentration: 100 nM), 0.00113; in test [3] (setting [7]) it was 0.000774 ± 9.3e-05; in test [3] (setting [8]), 0.000342 ± 3.8e-06. Moreover, the “peptide microarray binding signal” value was 0.000302 ± 1.1e-05 in test [4] (setting [7]) and 0.000404 ± 4.4e-06 in test [4] (setting [8]).

B3: H2B 1-13 P E P A Kac Sph A P A P Kac K G (peptide)
chain: PEPAKSAPAPKKG
Turning to B3, the “peptide microarray binding signal” value in test [1] (peptide region: H2B 1-13, peptide modifications: H2BK5ac H2BS6ph H2BK11ac, binder concentration: 50 nM) stood at 0.0021 ± 2.5e-05; in test [1] (peptide region: H2B 1-13, peptide modifications: H2BK5ac H2BS6ph H2BK11ac, binder concentration: 500 nM) it was 0.00276 ± 5.8e-05; in test [2] (peptide region: H2B 1-13, peptide modifications: H2BK5ac H2BS6ph H2BK11ac, binder concentration: 10 nM), 0.00603 ± 0.00058; in test [2] (peptide region: H2B 1-13, peptide modifications: H2BK5ac H2BS6ph H2BK11ac, binder concentration: 100 nM), 0.00206 ± 5.4e-05; in test [3] (setting [9]) it was 0.00364 ± 0.00027; in test [3] (setting [10]) it was 0.00131 ± 3.4e-05. Further, the “peptide microarray binding signal” value is 0.00131 ± 4.4e-05 in test [4] (setting [9]) and 0.00185 ± 8e-05 in test [4] (setting [10]).

B4: H2A 11-23 R A K A Kac T R S S R A G L (peptide)
chain: RAKAKTRSSRAGL
In the case of B4, the “peptide microarray binding signal” value came to 0.00502 ± 0.00053 in test [1] (peptide region: H2A 11-23, peptide modifications: H2AK15ac, binder concentration: 50 nM); 0.00495 ± 0.00038 in test [1] (peptide region: H2A 11-23, peptide modifications: H2AK15ac, binder concentration: 500 nM); 0.00388 ± 5.4e-05 in test [2] (peptide region: H2A 11-23, peptide modifications: H2AK15ac, binder concentration: 10 nM); 0.0051 ± 0.00094 in test [2] (peptide region: H2A 11-23, peptide modifications: H2AK15ac, binder concentration: 100 nM); 0.000321 ± 6.7e-06 in test [3] (setting [11]); 0.00126 ± 4.3e-05 in test [3] (setting [12]). Also, the entries for the “peptide microarray binding signal” value in test [4] (setting [11]) and in test [4] (setting [12]) were 0.0004228 ± 4.1e-06 and 0.00121 ± 4.9e-05, respectively.

B5: H2A 11-23 R A Kac A Kac T R S S R A G L (peptide)
chain: RAKAKTRSSRAGL
Take B5: the “peptide microarray binding signal” value in test [1] (peptide region: H2A 11-23, peptide modifications: H2AK13ac H2AK15ac, binder concentration: 50 nM) amounted to 0.00307 ± 8.1e-05; in test [1] (peptide region: H2A 11-23, peptide modifications: H2AK13ac H2AK15ac, binder concentration: 500 nM) it was 0.00481 ± 0.00022; in test [2] (peptide region: H2A 11-23, peptide modifications: H2AK13ac H2AK15ac, binder concentration: 10 nM) it was 0.0034 ± 8e-05; in test [2] (peptide region: H2A 11-23, peptide modifications: H2AK13ac H2AK15ac, binder concentration: 100 nM) it was 0.00227 ± 5.8e-05; in test [3] (setting [13]), 0.000359 ± 1.5e-05; in test [3] (setting [14]), 0.000628 ± 6.7e-06. Further, the “peptide microarray binding signal” value in test [4] (setting [13]) was 0.000529 ± 5.7e-05; in test [4] (setting [14]) it was 0.000577 ± 1.6e-05.
